Measured values from PubChem BioAssay (Tox21).
Where “and” joins values, the source holds several entries; their conditions need not be identical. Equal entries are not always repeated. Results filed as inconclusive are left out. Calls of active or inactive are those of the source. Calls come from the whole dose curve.

assay: qHTS assay to identify small molecule agonists of the AP-1 signaling pathway - cell viability counter screen (AID 1159525); conditions: ME-180 (cervical carcinoma) AP-1-bla cells viability, ATP luminescence, 5 h; series mostly up to 76.8 µM; viability change, negative = cytotoxic: at the top concentration; note: nearly all actives have a fitted effect of over 55% in size
Excerpt: National Center for Advancing Translational Sciences [NCATS]
NIH Chemical Genomics Center [NCGC]
U.S. Environmental Protection Agency [EPA]
National Institutes of Environmental Health Sciences [NIEHS]
National Toxicology Program [NTP]
U.S. Food and Drug Administration [FDA]
Activator protein-1 (AP-1), a transcription factor, plays an important role in tumor genesis by regulating genes involved in cell proliferation, differentiation, apoptosis, and angiogenesis. AP-1 activity is induced by a complex network of signaling pathways that involves extracellular signals, such as growth factors. The AP-1 protein complex formed from c-Fos and c-Jun binding to the AP-1 response element results in transcriptional activation of genes containing such elements within their promoter.
Low molecular weight molecules have been discovered and developed to modulate various components of these signaling pathways, for example, MAP kinase inhibitors. However, many points of pathway modulation remain untested due to the lack of chemical probes making this signaling locus of general interest.
Using a beta-lactamase reporter-gene under control of the AP-1 response element, a cell-based assay [CellSensor(TM) AP-1-bla ME-180 developed by Invitrogen Corp.] was used to measure EGF-induced signaling. The Tox21 10K library compounds were measured for their ability to positively modulate the action of EC50 EGF on reporter gene activity. Compounds were screened in a 15-pt titration series in 1536-well format. The cytotoxicity of the Tox21 compound library against this cell line was tested in parallel by measuring the intra cellular ATP content in the same wells.
Tox21 Assay Protocol Summary:
2500 cells/5uL in Opti-MEM medium containing 0.5% dialyzed FBS, 0.1 mM NEAA, 1 mM sodium pyruvate and 10 mM HEPES was dispensed into 1536-well black wall/clear bottom plates using a Multidrop dispenser and cells were cultured at 37 degrees Celsius overnight. Next day 23 nL of compounds dissolved in DMSO, positive controls or DMSO were delivered to each well using a pin tool. The plates were incubated at 37 degrees Celsius for 5 hours. 1 uL of LiveBLAzerTM B/G FRET substrate (Solution A+B+C+D) was added to each well using a Flying Reagent Dispenser. After incubated at room temperature for 2.5 hours the plates were measured on an EnVision plate reader at Excitation 405nm, Emission1=460nm and Emission 2=530nm. The %Activity was determined from the ratio of 460nm/530nm.
After the plates were read for Beta-Lactamase assay on Envision; 3 ul Cell Titer Glo (Promega) was added to measure the cytotoxicity and the plates were then incubated at RT in dark for 30 min. The luminescence was read on ViewLux (Perkin Elmer, Shelton, CT) using 6 sec exposure. ViewLux data was expressed as relative luminescence units.
For primary data analysis, raw plate reads for each titration point were first normalized relative to […] EGF control (100%) and DMSO only wells (basal, 0%).
For primary data analysis for viability assay, raw plate reads for each titration point were first normalized Tetra n-octyl ammonium bromide control (-100%) and DMSO (control, 100%).
Potency is the fitted concentration of half-maximal effect.

SMILES	viability change, negative = cytotoxic	Potency
CC(Cc1ccc2c(c1)OCO2)NO (stereo not given)	0.756% (inactive)	–
CCNS(=O)(=O)C(F)(F)C(F)(F)C(F)(F)C(F)(F)C(F)(F)C(F)(F)C(F)(F)C(F)(F)F	5.38% (inactive)	–
CC(=O)[O-].CC(=O)[O-].CC(=O)[O-].[Sb+3]	-1.02% [at 2.72 µM] (inactive)	–
ClC1=C(Cl)[C@]2(Cl)[C@H]3[C@H]([C@@H]4C=C[C@H]3C4)[C@@]1(Cl)C2(Cl)Cl	–	38.9 µM (active)
Cc1ccn2nc(S(=O)(=O)Nc3c(F)cccc3F)nc2n1	2.66% (inactive)	–
CC(C)Br	0.62% (inactive)	–
CC[N+]1(CC)CCC(OC(=O)C(O)(c2ccccc2)c2ccccc2)C1 (stereo not given)	0.763% [at 35.3 µM] (inactive)	–
O=C(NC(=O)c1c(F)cccc1F)Nc1ccc(Oc2ccc(C(F)(F)F)cc2Cl)cc1F	-19% (inactive)	–
CCN(CC)Cc1nccn1-c1ccc([N+](=O)[O-])cc1C(=O)c1ccccc1Cl	-0.122% [at 35.3 µM] (inactive)	–
Oc1cc(Cl)cc(Cl)c1	-1.62% (inactive)	–
COc1ccc2[nH]cc(CCN(C(C)C)C(C)C)c2c1	2.76% (inactive)	–
ClC1=C(Cl)[C@]2(Cl)[C@@H]3[C@H]4C[C@H]([C@@H]5O[C@H]45)[C@@H]3[C@@]1(Cl)C2(Cl)Cl	-1.11% (inactive)	–
O=c1[nH]c(Cl)c(Cl)cc1Cl	-10.7% (inactive)	–
CC(Cc1ccc(OCC(=O)O)cc1)NCC(O)c1csc(C(F)(F)F)n1 (stereo not given)	2.3% (inactive)	–
CCOP(=S)(OCC)SC(CCl)N1C(=O)c2ccccc2C1=O (stereo not given)	-8.43% (inactive)	–
O=Cc1ccccc1	-21.2% (inactive)	–
CCC(OC(C)=O)C(CC(C)NC)(c1ccccc1)c1ccccc1 (stereo not given)	-13.7% (inactive)	–
ClC(Cl)C(Cl)(Cl)Cl	-0.559% (inactive)	–
Cc1cnc2c(C(=O)O)c(Cl)ccc2c1	0.415% (inactive)	–
Cc1cc2c3c(c1)C(c1ccccc1)=N[C@@H](NC(=O)c1ccncc1)C(=O)N3CC2	-0.984% (inactive)	–

SMILES	viability change, negative = cytotoxic	Potency
Nc1nc(N)nc(Cl)n1	-4.94% (inactive)	–
CCc1cccc(C)c1N(C(=O)CCl)[C@@H](C)COC	-23.6% (inactive)	–
C=CC(=O)[O][Sn]([CH2]CCC)([CH2]CCC)[CH2]CCC	–	2.45 µM (active)
CNC(=O)/C=C(\C)OP(=O)(OC)OC	2.01% (inactive)	–
Cc1ccc([N+](=O)[O-])[c]2c1[O][Hg]2	–	6.01 µM (active)
CC[C@H](C)[C@H]1O[C@]2(C=C[C@@H]1C)C[C@@H]1C[C@@H](C/C=C(\C)[C@@H](O[C@H]3C[C@H](OC)[C@@H](O[C@H]4C[C@H](OC)[C@@H](NC)[C@H](C)O4)[C@H](C)O3)[C@@H](C)/C=C/C=C3\CO[C@@H]4[C@H](O)C(C)=C[C@@H](C(=O)O1)[C@]34O)O2	–	13.8 µM (active)
Oc1cccc(Cl)c1Cl	-5.99% (inactive)	–
N#Cc1c[nH]cc1-c1cccc2c1OC(F)(F)O2	-13.9% (inactive)	–
CCN(CC)CCc1c[nH]c2ccccc12	15.4% (inactive)	–
C=CC(=C)C	-10.1% (inactive)	–
Cc1c([N+](=O)[O-])cc2c(c1[N+](=O)[O-])C(C)(C)CC2(C)C	9.96% (inactive)	–
CCN(CC)C(=S)S	–	38.7 µM (active)
Clc1ccc(C(c2ccc(Cl)cc2)C(Cl)Cl)cc1	–	24.9 µM (active) and 34.7 µM (active)
[F][Sn]([c]1ccccc1)([c]1ccccc1)[c]1ccccc1	–	7.76 µM (active)
CN(C)C(=S)SSC(=S)N(C)C	–	5.49 µM (active) and 9.52 µM (active)
BrCC(Br)(Br)Br	-1.28% (inactive)	–
C1=CCC=C1	-2.79% (inactive)	–
C#CC1(O)CCCCC1	4.28% (inactive)	–
CN	-4.32% (inactive)	–
C[C@H]1[C@H](c2ccc(Cl)cc2)SC(=O)N1C(=O)NC1CCCCC1	1.05% (inactive)	–
